Measured values as given in ChEMBL document CHEMBL3988442, “University of Dundee, Small-Polar-MMV Screening Library” (2021).
For some assays here: Potency and affinity values are given separately.

How the values were obtained:
Parameters in all cases: scale not given: direction of the effect not stated beside the values
[1] = molecular target: Protein translocase subunit SecA (Escherichia coli (strain K12)) (UniProt P10408); experiment: Assay to Identify E. coli SecA ATPase Inhibitors; format: functional; settings: 30 µM
Sequence of Protein translocase subunit SecA (Escherichia coli (strain K12)) (P10408 whole entry): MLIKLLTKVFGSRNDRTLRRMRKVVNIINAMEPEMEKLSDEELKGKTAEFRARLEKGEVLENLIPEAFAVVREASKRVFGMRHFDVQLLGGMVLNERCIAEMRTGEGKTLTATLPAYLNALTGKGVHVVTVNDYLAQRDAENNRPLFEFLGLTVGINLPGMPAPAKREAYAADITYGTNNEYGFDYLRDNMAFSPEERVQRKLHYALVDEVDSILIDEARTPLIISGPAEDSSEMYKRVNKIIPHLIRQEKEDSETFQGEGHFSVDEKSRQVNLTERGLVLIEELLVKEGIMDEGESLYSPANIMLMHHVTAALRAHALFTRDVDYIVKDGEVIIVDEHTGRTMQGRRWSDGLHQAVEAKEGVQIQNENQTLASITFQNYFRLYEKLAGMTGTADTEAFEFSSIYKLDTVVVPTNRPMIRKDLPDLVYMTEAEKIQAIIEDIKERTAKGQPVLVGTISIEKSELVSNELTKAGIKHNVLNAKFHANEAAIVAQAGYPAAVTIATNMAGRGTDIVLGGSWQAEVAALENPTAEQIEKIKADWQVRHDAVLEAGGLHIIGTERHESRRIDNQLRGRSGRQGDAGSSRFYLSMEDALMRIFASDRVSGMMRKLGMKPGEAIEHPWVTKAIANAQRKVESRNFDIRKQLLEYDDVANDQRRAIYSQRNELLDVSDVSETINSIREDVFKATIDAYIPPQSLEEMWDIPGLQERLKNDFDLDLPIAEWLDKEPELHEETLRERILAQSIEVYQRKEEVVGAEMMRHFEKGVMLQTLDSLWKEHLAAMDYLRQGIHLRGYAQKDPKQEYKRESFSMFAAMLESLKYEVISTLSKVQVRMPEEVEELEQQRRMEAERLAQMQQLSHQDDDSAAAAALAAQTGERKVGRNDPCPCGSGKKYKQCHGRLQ

[2] = molecular target: T1, Ubiquitin-activating enzyme e1, putative (Leishmania donovani (strain BPK282A1)) (UniProt E9BSI1); experiment: Leishmania donovani Ubiquitin Activating Enzyme (LdE1); format: functional; settings: 30 µM
T1 sequence (whole entry): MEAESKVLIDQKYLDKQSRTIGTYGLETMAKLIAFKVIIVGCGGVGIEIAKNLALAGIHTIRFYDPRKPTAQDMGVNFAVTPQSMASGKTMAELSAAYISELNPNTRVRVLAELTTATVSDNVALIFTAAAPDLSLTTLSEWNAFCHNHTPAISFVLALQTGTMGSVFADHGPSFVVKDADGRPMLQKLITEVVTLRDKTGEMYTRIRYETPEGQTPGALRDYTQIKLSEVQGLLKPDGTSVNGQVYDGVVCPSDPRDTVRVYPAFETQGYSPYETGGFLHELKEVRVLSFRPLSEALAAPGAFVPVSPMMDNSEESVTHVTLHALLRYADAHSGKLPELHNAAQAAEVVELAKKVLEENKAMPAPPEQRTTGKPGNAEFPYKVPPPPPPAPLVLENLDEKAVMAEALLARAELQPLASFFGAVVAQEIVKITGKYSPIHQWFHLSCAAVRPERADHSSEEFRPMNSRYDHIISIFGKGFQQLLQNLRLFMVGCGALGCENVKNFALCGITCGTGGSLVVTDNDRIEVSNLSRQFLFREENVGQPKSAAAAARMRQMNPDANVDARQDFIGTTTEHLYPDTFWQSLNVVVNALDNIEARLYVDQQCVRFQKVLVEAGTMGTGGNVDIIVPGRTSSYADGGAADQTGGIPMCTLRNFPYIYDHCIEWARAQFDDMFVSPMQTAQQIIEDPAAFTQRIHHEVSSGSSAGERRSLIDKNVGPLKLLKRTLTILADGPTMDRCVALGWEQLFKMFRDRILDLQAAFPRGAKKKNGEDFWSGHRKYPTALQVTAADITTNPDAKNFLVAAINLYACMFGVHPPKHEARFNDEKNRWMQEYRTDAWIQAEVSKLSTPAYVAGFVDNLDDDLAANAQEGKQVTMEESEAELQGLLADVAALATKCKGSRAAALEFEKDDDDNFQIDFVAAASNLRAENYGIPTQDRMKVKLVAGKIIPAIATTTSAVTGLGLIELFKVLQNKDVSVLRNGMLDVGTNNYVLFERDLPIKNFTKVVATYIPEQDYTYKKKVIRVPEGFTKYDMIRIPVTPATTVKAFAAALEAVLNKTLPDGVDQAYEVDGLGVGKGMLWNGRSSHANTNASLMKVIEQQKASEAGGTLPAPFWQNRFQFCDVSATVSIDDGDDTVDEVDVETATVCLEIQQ

[3] = molecular target: AMP-activated protein kinase, AMPK (Homo sapiens) (UniProt P54646+O43741+P54619+Q9UGJ0+Q9Y478+Q13131+Q9UGI9); experiment: AMP-dependent Kinase enzyme assay. An in vitro enzyme assay that detects ADP turnover that is directly proportional to AMPK activity. This uses naive AMPK that is activated during the assay with MK-8722; format: functional; settings: 30 µM
[4] = molecular target: Sialic acid-binding Ig-like lectin 9 (Homo sapiens) (UniProt Q9Y336); experiment: Hs-Siglec9 ALPHAscreen SOP 20170721; settings: 10 µM
Sequence of Sialic acid-binding Ig-like lectin 9 (Homo sapiens) (Q9Y336 whole entry): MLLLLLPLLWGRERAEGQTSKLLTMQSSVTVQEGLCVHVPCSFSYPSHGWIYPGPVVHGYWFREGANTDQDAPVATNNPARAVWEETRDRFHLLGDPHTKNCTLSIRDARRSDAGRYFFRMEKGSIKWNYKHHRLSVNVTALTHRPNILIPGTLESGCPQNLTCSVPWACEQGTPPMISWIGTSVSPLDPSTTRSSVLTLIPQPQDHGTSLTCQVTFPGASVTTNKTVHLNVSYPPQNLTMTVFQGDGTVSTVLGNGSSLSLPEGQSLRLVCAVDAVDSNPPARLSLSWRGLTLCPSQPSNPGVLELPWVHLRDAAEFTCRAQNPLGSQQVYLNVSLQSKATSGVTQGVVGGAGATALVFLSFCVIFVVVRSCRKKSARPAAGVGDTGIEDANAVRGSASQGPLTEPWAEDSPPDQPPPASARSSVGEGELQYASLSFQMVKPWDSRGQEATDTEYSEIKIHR

Trypanosoma cruzi = experiment: Trypanosoma cruzi phosphomannomutase and mannose-1-phosphate guanylyltransferase assay; format: functional; settings: 10 µM
[5] = molecular target: T2, Arginase-2, mitochondrial (Homo sapiens) (UniProt P78540); experiment: in vitro enzyme assay to detect the production of urea directly proportional to the activity of Arginase II; format: functional; settings: 33.3 µM; further: in the data most compounds retested in dose-response had high values
T2 sequence (whole entry): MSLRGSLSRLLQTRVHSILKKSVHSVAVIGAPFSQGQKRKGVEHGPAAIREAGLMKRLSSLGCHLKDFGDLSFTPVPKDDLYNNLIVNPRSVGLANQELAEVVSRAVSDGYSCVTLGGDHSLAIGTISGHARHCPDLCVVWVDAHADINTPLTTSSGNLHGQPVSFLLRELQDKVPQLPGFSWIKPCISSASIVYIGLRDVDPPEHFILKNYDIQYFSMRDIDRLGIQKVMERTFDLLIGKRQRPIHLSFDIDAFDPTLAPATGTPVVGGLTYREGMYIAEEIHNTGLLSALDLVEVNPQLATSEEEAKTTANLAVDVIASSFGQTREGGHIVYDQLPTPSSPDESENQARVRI

[6] = molecular target: T3, Proteasome subunit beta (Trypanosoma cruzi) (UniProt O96673); experiment: Trypanosoma cruzi proteasome chymotrypsin-like activity (TcProtChymo) assay.; further: in the data most compounds retested in dose-response had high values; format: functional; settings: 9.37 µM
T3 sequence (whole entry): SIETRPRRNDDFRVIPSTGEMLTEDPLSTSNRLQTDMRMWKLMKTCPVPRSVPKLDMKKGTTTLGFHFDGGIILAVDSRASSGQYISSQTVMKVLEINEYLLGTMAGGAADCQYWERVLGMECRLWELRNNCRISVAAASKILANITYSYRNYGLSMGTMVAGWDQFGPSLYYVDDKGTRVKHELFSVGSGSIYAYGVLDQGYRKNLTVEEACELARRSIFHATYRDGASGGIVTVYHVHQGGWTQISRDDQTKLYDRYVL

Homo sapiens = species on record: Homo sapiens; experiment: To identify inhibition of the IFN signalling (Jak-Stat) pathway via expression of an eGFP reporter gene under the control of an IFN-stimulated response element (ISRE) containing MxA promoter.; format: functional; settings: 30 µM
[7] = molecular target: T4, Tyrosyl-tRNA synthetase, putative (Trypanosoma cruzi (strain CL Brener)) (UniProt Q4DSP6); experiment: Trypanosoma cruzi tyrosyl tRNA synthetase (TcYRS) _High Tyrosine SOP; format: functional; settings: 30 µM; further: in the data most compounds retested in dose-response had high values
T4 sequence (whole entry): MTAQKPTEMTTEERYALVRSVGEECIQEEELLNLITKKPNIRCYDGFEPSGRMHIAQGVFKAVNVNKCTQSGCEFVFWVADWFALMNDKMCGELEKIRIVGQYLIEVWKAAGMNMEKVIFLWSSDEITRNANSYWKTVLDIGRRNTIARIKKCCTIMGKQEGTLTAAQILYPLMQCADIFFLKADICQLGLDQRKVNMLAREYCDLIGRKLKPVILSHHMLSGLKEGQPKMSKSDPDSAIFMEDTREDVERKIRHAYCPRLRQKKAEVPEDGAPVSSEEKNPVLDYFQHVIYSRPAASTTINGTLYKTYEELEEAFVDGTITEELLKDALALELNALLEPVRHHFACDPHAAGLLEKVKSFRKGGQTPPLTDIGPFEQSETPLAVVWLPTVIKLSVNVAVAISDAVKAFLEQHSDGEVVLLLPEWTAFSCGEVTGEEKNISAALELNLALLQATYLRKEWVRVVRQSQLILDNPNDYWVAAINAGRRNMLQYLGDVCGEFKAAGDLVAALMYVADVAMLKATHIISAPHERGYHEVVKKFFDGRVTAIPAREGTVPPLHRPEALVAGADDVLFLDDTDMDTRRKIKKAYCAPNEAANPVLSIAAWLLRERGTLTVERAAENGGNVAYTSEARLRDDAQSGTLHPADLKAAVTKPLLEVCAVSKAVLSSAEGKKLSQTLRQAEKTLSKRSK

[8] = molecular target: T4, Tyrosyl-tRNA synthetase, putative (Trypanosoma cruzi (strain CL Brener)); experiment: Trypanosoma cruzi tyrosyl tRNA synthetase (TcYRS) SOP; format: functional; settings: 30 µM
[9] = molecular target: Chromo domain-containing protein 1 (Saccharomyces cerevisiae (strain ATCC 204508 / S288c) (Baker's yeast)) (UniProt P32657); experiment: ScCHD-1 Enzyme Inhibition Assay; format: functional; settings: 30 µM; further: in the data most compounds retested in dose-response had high values
Sequence of Chromo domain-containing protein 1 (Saccharomyces cerevisiae (strain ATCC 204508 / S288c) (Baker's yeast)) (P32657 whole entry, the tested form may be a part): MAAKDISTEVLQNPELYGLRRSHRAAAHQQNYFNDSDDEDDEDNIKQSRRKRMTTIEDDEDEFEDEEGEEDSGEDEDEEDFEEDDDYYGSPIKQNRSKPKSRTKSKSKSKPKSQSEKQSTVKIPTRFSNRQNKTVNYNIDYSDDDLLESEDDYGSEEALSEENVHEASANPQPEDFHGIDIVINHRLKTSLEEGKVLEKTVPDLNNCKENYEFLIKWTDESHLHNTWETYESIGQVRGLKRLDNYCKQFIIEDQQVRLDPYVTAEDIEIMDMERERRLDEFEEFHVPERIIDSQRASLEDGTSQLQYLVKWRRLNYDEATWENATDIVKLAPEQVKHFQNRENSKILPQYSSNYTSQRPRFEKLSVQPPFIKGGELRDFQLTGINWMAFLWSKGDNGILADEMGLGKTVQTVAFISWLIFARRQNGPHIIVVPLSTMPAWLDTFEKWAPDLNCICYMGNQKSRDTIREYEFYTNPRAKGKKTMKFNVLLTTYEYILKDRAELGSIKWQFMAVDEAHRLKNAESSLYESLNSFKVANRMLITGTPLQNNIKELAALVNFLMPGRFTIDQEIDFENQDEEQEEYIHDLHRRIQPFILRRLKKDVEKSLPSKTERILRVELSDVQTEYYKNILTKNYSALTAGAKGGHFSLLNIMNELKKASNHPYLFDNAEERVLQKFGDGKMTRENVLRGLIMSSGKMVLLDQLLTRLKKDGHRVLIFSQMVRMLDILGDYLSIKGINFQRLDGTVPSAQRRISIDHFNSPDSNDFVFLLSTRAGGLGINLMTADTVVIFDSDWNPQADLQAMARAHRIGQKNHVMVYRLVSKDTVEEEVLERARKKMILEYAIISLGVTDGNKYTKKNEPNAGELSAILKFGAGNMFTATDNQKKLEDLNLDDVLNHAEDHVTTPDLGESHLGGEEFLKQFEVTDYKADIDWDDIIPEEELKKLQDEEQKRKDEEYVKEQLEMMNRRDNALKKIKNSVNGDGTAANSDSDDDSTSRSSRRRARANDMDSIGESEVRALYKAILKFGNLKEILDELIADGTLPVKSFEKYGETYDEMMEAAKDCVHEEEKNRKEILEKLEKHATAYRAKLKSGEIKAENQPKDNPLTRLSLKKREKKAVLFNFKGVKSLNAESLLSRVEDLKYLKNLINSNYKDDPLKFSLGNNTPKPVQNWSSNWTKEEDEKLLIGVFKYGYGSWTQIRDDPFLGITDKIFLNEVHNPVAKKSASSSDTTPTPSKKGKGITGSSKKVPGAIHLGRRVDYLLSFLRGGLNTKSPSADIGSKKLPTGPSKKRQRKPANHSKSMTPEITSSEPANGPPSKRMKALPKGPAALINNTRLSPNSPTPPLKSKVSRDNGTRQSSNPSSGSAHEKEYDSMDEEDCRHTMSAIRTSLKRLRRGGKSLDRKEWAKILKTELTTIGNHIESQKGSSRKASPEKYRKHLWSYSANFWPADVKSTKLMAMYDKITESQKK

Compound | Percent Effect [1] | Percent Effect [2] | Percent Effect [3] | Percent Effect [4] | Percent Effect (Trypanosoma cruzi) | Percent Effect [5] | Percent Effect [6] | Percent Effect (Homo sapiens) | Percent Effect [7] | Percent Effect [8] | Percent Effect [9]
CCn1nc(C)c2nc(C(C)C)nc(NCCOC)c21 | -4.55% | 6.67% | 7.63% | 3.6% | 2.36% | -4.4% | 15.5% | 19.2% | 5.29% | 12.8% | -9.33%
Cc1nccn1-c1cc(CNC(=O)c2ccccn2)ccn1 | -3.33% | 16.4% | 4.31% | 6.49% | 3.33% | -0.455% | 17.6% | 15.2% | 2.15% | 20% | -4.24%
Cc1nc(CN2CCN(C(=O)COCc3ccccc3)CC2)no1 | -3.03% | 5.41% | -6.7% | 10.7% | 5.96% | 0.744% | 9.19% | -1.99% | -2.15% | 3.7% | -7.9%
CC(C)c1nnc(NC(=O)NCc2ccc(CO)c(F)c2)s1 | -5.17% | 11.4% | -2.17% | -0.945% | -1.95% | 3.66% | 11.8% | 26.1% | -5.21% | -2.53% | -11.2%
Cn1cc(C2CC(=O)NC23CCN(CC2CC2)CC3)cn1 (stereo unspecified) | -4.62% | 5.33% | -4.75% | 13.8% | 2.32% | 4.12% | 10.1% | 0.353% | 1.04% | 10% | -6.87%
CC(=O)Nc1nc(CN2CCCC2Cn2cc(C)cn2)cs1 (stereo unspecified) | 0.188% | 13% | 1.99% | -21.8% | 1.08% | -6.53% | 21.9% | 4.62% | 9.52% | 25.9% | -28.6%
Cc1ccc(S(=O)(=O)NC(=O)c2cccc(OCC(N)=O)c2)s1 | -3.68% | 20.2% | -5.82% | -5.61% | 0.0944% | 4.18% | 12% | 4.54% | 6.4% | 13.9% | -5.68%
COc1ccc(C(C)N2CCN(Cc3nccn3C)CC2)cc1Cl (stereo unspecified) | -3.06% | 2.6% | -0.681% | 9.44% | -1.87% | 0.712% | 11.3% | 9.04% | 2.91% | 0% | -0.322%
CN(Cc1ccco1)Cc1cncc2c1CCN(c1ncccn1)C2 | -0.988% | 8% | -6.54% | -2.14% | 3.86% | -48.6% | 14.9% | -4.67% | -1.04% | 2.5% | -2.02%
CSCc1nc(C(C)(C)NC(=O)OC(C)(C)C)no1 | -2.5% | 2.67% | -2.2% | 1.89% | 7.3% | -2.08% | 9.07% | -12.6% | -0.546% | 1.24% | 107%
Cc1cc(C)n(-c2cncc(NCCNC(=O)CC3CCCC3)n2)n1 | -5.92% | 5.41% | 16.2% | 27.9% | 0.489% | 1.24% | 8.67% | -10.2% | 1.07% | 8.64% | -4.7%
c1csc(CN2CCO[C@H]3[C@H](OCCN4CCCC4)CC[C@@H]32)n1 | -4.05% | 7.79% | 0.971% | 16% | -0.885% | -57.9% | 8.15% | 10.2% | 2.15% | 11.1% | -0.273%
Cc1nnc(CCNC2CCN(c3ncnc4c(C)csc34)CC2)s1 | -3.21% | 7.79% | 3.06% | 11% | 7.77% | -2.76% | 12.8% | 40.2% | 8.6% | 16.1% | -8.66%
Cc1ccccc1CN1CCN(Cc2nccn2C)CC1 | -3.45% | 5.41% | -4.75% | 4.96% | -3.3% | -1.6% | 0.36% | 16.1% | 3.45% | 3.7% | -1.25%
Cc1n[nH]c(C2CN(CC(=O)NCCc3ccsc3)CCO2)n1 (stereo unspecified) | -1.63% | 5.48% | -9.76% | 0.305% | -3.13% | -0.455% | 20.2% | 8.08% | 4.3% | 15% | -13.8%
COC(=O)c1cc(OCC2CCC2)cc(C(=O)N[C@H]2CC[C@H](O)CC2)c1 | -8.61% | 0% | -13.1% | 12.3% | -5.09% | -0.455% | 2.66% | 32.3% | 0% | 0% | 0.449%
